Data reported in PubChem BioAssay AID1259311 (ICCB-Longwood Screening Facility, Harvard Medical School, 2017).
Where “and” joins values, the source holds several entries; their conditions need not be identical. Equal values may be shown once. The whole screen tested about 330,000 compounds, of which about 1,100 (0.33%) were called active. Cut-off read from the data, not from the text of the source: active = inhibition above about 85%; inactive = the rest. Many of the other results were omitted from the sample, so actives are more common in it than they were.

Experiment: growth inhibition of S. aureus RN4220, primary screen, OD600 (AID 1259311);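 note: plate controls were untreated cells for no effect and reference antibiotic for full effect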
Conditions: OD600, 16 h, stronger effect = higher value

Row | Structure (SMILES) | inhibition
1 | COc1ccc2c(c1)OC(O)(C(F)(F)C(F)F)CC2=O (configuration not stated) | 99.2% (active)
2 | O=C(Cn1cnc2ccccc21)NN=Cc1ccccn1 | -0.52% (inactive)
3 | C#Cc1ccc(C2C=C(C(=O)N3CCOCC3)OC(OCC)C2CCCO)cc1 (configuration not stated) | 2.8% (inactive) and 5.16% (inactive)
4 | CCOCC(=O)Nc1ncc(S(=O)(=O)c2ccc([N+](=O)[O-])cc2)s1 | 90.6% (active)
5 | Oc1ccc(Br)cc1C=Nn1c(COc2ccccc2)n[nH]c1=S | 5.82% (inactive)
6 | Cc1c(CN2CCC(CO)(CCOc3ccccc3)CC2)[nH]c2ccc(Cl)cc12 | 97.5% (active)
7 | COc1ccc(C=NNC(=O)c2ccccc2OC)cc1COc1ccccc1[N+](=O)[O-] | 4.25% (inactive)
8 | Cc1cccc(-n2c(C)cc(C=NO)c2C)c1 | -4.73% (inactive)
9 | Cc1cccc(NC(=S)NN=C(c2ccccc2)C(C)C)c1 | -4.52% (inactive)
10 | CC(=O)OC1CC[C@@]2(C)C(CCC3C4CCC(C(C)O)[C@@]4(C)CC(=O)C32)C1 (some centres not stated) | 3.21% (inactive)
11 | CNC(=S)NN=C(C)c1ccc(C(C)(C)C)cc1 | 0.974% (inactive)
12 | O=C(CN1C(=O)C(=Cc2ccc(C(F)(F)F)cc2)Sc2ccccc21)NCc1ccco1 | 2.46% (inactive)
13 | C=C[C@]1(C)CC(OC(=O)CSCCN(CC)CC)[C@]2(C)C(C)CC[C@]3(CCC(=O)C32)C(C)C1O (some centres not stated) | 101% (active)
14 | Cc1ccc(N2C(=O)C3N=NN(CC(=O)N4N=C(c5cccc6ccccc56)CC4c4ccccc4)C3C2=O)cc1 (configuration not stated) | 1.33% (inactive)
15 | Cc1c(NC(=O)C(=O)C=C(O)c2ccccc2)c(=O)n(-c2ccccc2)n1C | -0.817% (inactive)
16 | CC(CC(=O)Nc1ccc([N+](=O)[O-])cc1)=NNC(=O)C1CC12CCC2 (configuration not stated) | 3.47% (inactive)
17 | CC1(C)CC(N2CCN(C(c3ccccc3)c3ccccc3)CC2)=CC(=[N+]2CCCCC2)C1 | 100% (active)
18 | CC(NC(=O)c1nc[nH]c1C(=O)NCCCCCNC(=O)OC(C)(C)C)c1ccccc1 (configuration not stated) | 8.53% (inactive) and 1.7% (inactive)
19 | CCCCC1CC1C(NC(=O)c1ccco1)c1ccccc1C(F)(F)F (configuration not stated) | 6.05% (inactive)

Row | Structure (SMILES) | inhibition
20 | COc1ccc(C(CCN(Cc2ccc(OC)c(OC)c2)C(=O)CCl)c2ccccc2)cc1 (configuration not stated) | 85.5% (active)
21 | COc1ccc(CS(=O)/C(Cl)=C(/Cl)C(=O)Nc2ccc(OC)nc2)cc1 (configuration not stated) | 1.8% (inactive)
22 | COc1ccc(C(=O)NN=Cc2ccc(OC)c(CN3CCCc4ccccc43)c2)cc1 | 0.711% (inactive)
23 | O=C(CN1CCSCC1)NN=Cc1ccc(F)cc1F | 6.36% (inactive)
24 | CC(C)(C=NO)N(O)C=C1C=CC(=O)C=C1 | 1.68% (inactive)
25 | C/C(C=Nn1c(-c2cccnc2)n[nH]c1=S)=C\c1ccco1 | 12.6% (inactive)
26 | COc1ccc(C(=O)Nc2cccc(/C=C(/CCC(=O)O)c3nc4ccccc4s3)c2)cc1 | 19.7% (inactive)
27 | NC(Cc1ccc(O)cc1)c1cn(C(CCC(=O)O)C(=O)N2CCNCC2)nn1 (configuration not stated) | 3.88% (inactive)
28 | COc1cccc(NC(=S)N(Cc2ccc(C)cc2)Cc2ccccn2)c1 | 2.66% (inactive)
29 | CCN(CC)S(=O)(=O)c1cccc(-c2n[nH]c(=S)n2N=Cc2ccc(OC)cc2)c1 | 15% (inactive)
30 | NC(=NOC(=O)C(c1ccccc1)c1ccccc1)c1ccccn1 | 1.37% (inactive)
31 | CC(C)c1nnc(NC(=O)COC(=O)/C=C/c2ccc([N+](=O)[O-])cc2)s1 | -2.74% (inactive)
32 | N#CC(=NNc1ccc(Cl)cc1)C(=O)c1ccccc1 | 100% (active)
33 | CC(C)(C)C1C=C(C(=O)N2CCN(Cc3ccccc3)CC2)OC(OCc2ccc(CO)cc2)C1 (configuration not stated) | 8.07% (inactive) and 4.07% (inactive)
34 | OCc1ccc(OCCCOc2cccc3cccnc23)cc1 | 4.11% (inactive)
35 | CCNc1nc(NCC)nc(NN=Cc2ccc(O)c(OC)c2)n1 | 4.03% (inactive)
36 | CCN1/C(=C/c2ccc3ccc(C)cc3[n+]2CC)Sc2ccccc21 | 100% (active)
37 | COc1ccc(C2C=CCN(C(=O)Nc3ccccc3-c3ccccc3)CC(=O)N2Cc2ccc(F)cc2)cc1 (configuration not stated) | 4.3% (inactive)
38 | Cc1ccsc1C(=O)OCC(=O)c1cc(C)n(CC2CCCO2)c1C (configuration not stated) | 2.84% (inactive)

Row | Structure (SMILES) | inhibition
39 | COc1ccc(NC(=O)ON=Cc2ccc(Br)cc2)cc1 | 5.53% (inactive)
40 | Cc1cc(C(=O)NN=Cc2ccncc2)c(C)o1 | -0.256% (inactive)
41 | CC1CN(C(C)CO)C(=O)c2cccc(NC(=O)Nc3ccc(C(F)(F)F)cc3)c2OC1CN(C)C (configuration not stated) | 0.322% (inactive)
42 | CCOc1ccc(Br)cc1C(=O)NN=Cc1c[nH]c2ccccc12 | -6.23% (inactive)
43 | CC(C)c1ccc2c(c1)c(SC(C)(C)C)c(CC(C)(C)C(=O)O)n2Cc1ccc(Cl)cc1 | 100% (active)
44 | CCc1ccc(NC(=O)c2ccc(Cn3cc([N+](=O)[O-])cn3)cc2)cc1 | 18.3% (inactive)
45 | CC1CN(C(C)CO)C(=O)c2cccc(NC(=O)c3ccc(-c4nccs4)cc3)c2OC1CN(C)C(=O)NC1CCCCC1 (configuration not stated) | 4.31% (inactive)
46 | Cc1nc2ccccc2c(=O)n1-c1ccc(Cl)cc1Cl | 2.26% (inactive)
47 | CC(C(O)c1ccccc1)N(C)C(=O)CCc1ccccc1 (configuration not stated) | 0.814% (inactive)
48 | FC(F)(F)c1cccc(NC(=S)Nc2cccc(Cl)c2)c1 | 100% (active)
49 | O=C1C(=O)N(CC2COc3ccccc3O2)c2ccccc21 (configuration not stated) | 5.32% (inactive)
50 | CCCc1c(C(=O)NN=Cc2ccc(OC)c(OCc3ccccc3)c2)nnn1-c1nonc1N | 14% (inactive)
51 | COC(=O)NN=C(C)c1ccc(Br)cc1 | 0.736% (inactive)
52 | Nc1nonc1C(=O)NN=Cc1ccc([N+](=O)[O-])o1 | 21.6% (inactive)
53 | COc1cc(NS(=O)(=O)c2ccc(NC(=O)c3ccc([N+](=O)[O-])cc3)cc2)ncn1 | 2.54% (inactive)
54 | Cc1cccc(C(=O)Oc2ccccc2C=NNc2ccc([N+](=O)[O-])cc2)c1 | -8.66% (inactive)
55 | COc1ccc(C(=O)NN=Cc2ccc(OC(=O)c3cccc4ccccc34)c([N+](=O)[O-])c2)cc1 | 95.4% (active)
56 | CN(C)C=Nc1sc2c(c1C#N)CC(C)(C)NC2(C)C | 2.77% (inactive)
57 | CCCc1ccc(OCC(=O)NNC(=S)NC(=O)c2ccco2)cc1 | 102% (active)
